# Screening results deposited in PubChem by National Center for Advancing Translational Sciences (NCATS).
# SW480 rerep: induces DNA re-replication in SW480 colon adenocarcinoma cells; 340,000 compounds, 1.8% hits; Potency, µM (series often up to 46.1 µM), for the others: at the highest dose re-replication activation, hits mostly activators; SW480 DNA re-replication, Hoechst DNA content imaging, 48 h; AID 624297; also: % of control where 0% means no effect; nearly all actives have a fitted effect of over 55% in size
#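 SW480 cells exposed to compounds for 48 hr at 37 C, 5% CO2, then Hoechst-stained 40 min. Nuclear DNA content imaged by fluorescence scanning (405 nm excitation, 500-530 nm emission); re-replication scored as increased high-intensity nuclei.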
# Mito fusion act: inhibitors of mitochondrial division or activators of mitochondrial fusion | S. cerevisiae fusion-defective mutant growth rescue, CellTiterGlo 48 h | Potency, µM (highest dose often 46.1 µM), for inactives: at the top dose growth rescue (activation), hits mostly activators | 320,000 compounds, 0.23% hits | AID 485298; also: % of control where 0% means no effect; nearly all actives have a fitted effect of over 45% in size
#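 Yeast fusion mutant, YPEG (non-fermentable carbon), compound, 48 h at 37C non-permissive; CellTiterGlo added, 10 min RT, luminescence read. Rescued growth = division inhibition.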
# MCF10A rereplic: induces DNA re-replication in MCF 10a normal breast cells; MCF 10A DNA re-replication, Hoechst nuclear intensity, 48 h; 350,000 compounds, 2.9% hits; Potency, µM (top dose mostly 46.1 µM), inactives show top-dose activity, positive = re-replication, hits mostly activators; also: % of control where 0% means no effect; nearly all actives have a fitted effect of over 50% in size
# A-T KAP1 phos: potential ataxia-telangiectasia treatment | Potency, µM (series often up to 57.5 µM), without a hit: at the top dose activation, actives largely listed as activators | AID 485349 | F2112 A-T fibroblasts, KAP-1 phosphorylation AlphaLISA; neocarzinostatin DNA damage 30 min before lysis | 320,000 compounds, 0.19% hits; also: % of control where 0% means no effect; nearly all actives have a fitted effect of over 45% in size
#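 hTERT-immortalized A-T patient fibroblasts (F2112), 500 cells/well in OPTI-MEM, 1% FBS, got compounds for 60 min, then NCS for 30 min at 37C. Lysates were then assayed for phospho-KAP-1 by AlphaLISA (anti-pKAP1 donor, anti-KAP1 acceptor beads), 6 hr at 25C.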
# Integrin act MD: integrin-mediated muscular dystrophy alleviation activation; alpha7betagal myoblasts, beta-gal FDG fluorescence, 48 h; Potency, µM (top dose mostly 38.3 µM), inactives show at the highest dose activation, usual class: activators; 350,000 compounds, 0.064% hits; AID 624291;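 also: 100% = response of the positive control SU9516; nearly all actives have a fitted effect of over 60% in size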
#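 Alpha7betagal+/- myoblasts (passage 13) were plated 16-24 hr, then exposed to compounds (1:260 dilution of DMSO stock) for 48 hours at 37C. After MPER lysis, β-galactosidase reporter activity was read as FDG fluorescence (ex 480/em 540) after 30 minutes.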
# Starred values were filed as active, the others as inactive; ? = inconclusive; nt = no result given; [ ] = dose if it differs, or a comment. This is a sample that favours compounds with a hit; in the whole collection about 4.2% have one here. Calls follow the shape of the dose curve; as a rule, active = well fitted activation curve with a large enough effect; inconclusive = small, poorly fitted or top-dose-only effect; inactive = no such curve, though single readings can be large or run the other way. Potency is read from the fitted curve at half-maximal effect.
SMILES,SW480 rerep,Mito fusion act,MCF10A rereplic,A-T KAP1 phos,Integrin act MD
O=C(COC(=O)/C=C/c1cccc(F)c1)NC1CCCCC1,nt,nt,nt,nt,-11.9%
CC(C)(C)c1ccc(C(=O)CCCN2CCC(OC(c3ccccc3)c3ccccc3)CC2)cc1,-2.9%,-56.6%,11.9µM*,nt,nt
CCc1ccc(OCc2nnc(SCCN3CCOCC3)n2C)cc1,-4.0%,-0.4%,3.8%,-1.3%,30.1%
CCN(CC)S(=O)(=O)c1cc(NC(=O)C(C)N2CCN(Cc3ccc4c(c3)OCO4)CC2)ccc1C (stereo not drawn),14.6µM*,1.6%,?,-0.8%,-43.2%
c1ccc(NC2=Nc3cccc4cccc2c34)cc1,-2.5%,-6.3%,-39.2%,0.3%,12.0%
Cc1ccc(C)c(NC(=S)N2CCC(NC(=O)c3cccc(F)c3)CC2)c1,-6.7%,-1.1%,3.2%,-3.2%,20.4%
COc1cc(CNc2ccc(O)cc2)cc(Br)c1OCc1ccccc1,?,-7.1%,23.1µM*,17.6%,-26.2%
O=C1c2ccccc2CCC12OC2c1ccc([N+](=O)[O-])cc1 (stereo not drawn),nt,nt,nt,nt,-2.3%
O=C(NCCOc1ccccc1)c1ccccc1Cl,1.0%,5.1%,-1.8%,-4.9%,-1.9%
Cc1ccc(C)c(S(=O)(=O)N2CCN(C(=O)CCC(=O)NCc3ccc(Cl)cc3Cl)CC2)c1,-17.0%,nt,20.6µM*,nt,-27.2%
C=C(C(=O)c1ccccc1)C(C)CC(=O)c1ccccc1 (stereo not drawn),20.6µM*,1.4%,?,-2.6%,-44.3%
COc1cc2c(cc1OC)C(c1ccccc1C)CC(=O)N2 (stereo not drawn),-2.3%,-0.1%,-3.2%,13.1%,44.6%
COCc1ccc(O)c2ncccc12,25.8%,-2.1%,7.31µM*,nt,-23.8%
CCN1CCN(Cc2c(C(=O)N/N=C(\C)c3ccc(Cl)cc3)nnn2-c2nonc2N)CC1,?,-3.7%,0.3%,-3.7%,-7.5%
Cc1ccc(/C=N/NC(=O)c2ccc3c(c2)OCCO3)s1,16.4µM*,-2.6%,?,0.0%,2.5%
Cc1ccc(NC(=S)N2CCN(S(=O)(=O)c3ccc(C)cc3)CC2)cc1,13.7%,-6.2%,8.7%,-1.3%,8.7%
O=C(/C=C/Nc1ccccc1Oc1ccccc1)c1ccco1,-6.5%,2.6%,14.6µM*,3.8%,-1.9%
O=C(NCCC(=O)N1CCC2(CC1)NCCc1[nH]cnc12)c1cccc(C(F)(F)F)c1,-11.0%,-8.5%,-2.6%,-9.6%,-1.0%
COc1ccc(C(=O)N/N=C/c2ccc(SC)cc2)cc1,5.17µM*,-34.6%,6.3%,2.1%,14.0%
COc1cc(NC(=O)c2cc(-c3ccccc3)on2)cc(OC)c1OC,0.4%,-0.1%,?,5.9%,15.7%
COC1=C(N)C(=O)c2nc(-c3nc(C(=O)O)c(C)c(-c4ccc(OC)c(OC)c4O)c3N)ccc2C1=O,-149.5%,2.8%,-8.4%,0.708µM*,nt
c1ccc2c(-c3c[nH]c4ccccc34)c3ccccc3nc2c1,?,-6.1%,8.2µM*,-0.4%,-1.8%
Cc1ccc2c(Br)cc(Br)c(O)c2n1,-1.6%,nt,18.8µM*,nt,nt
COc1ccc2nc(NC(=O)c3ccc([N+](=O)[O-])o3)sc2c1,7.31µM*,-18.1%,4.61µM*,-6.1%,-55.5%
CSc1ccccc1NC(=O)CN(C)Cc1cc(=O)n2ccsc2n1,6.7%,-4.7%,-0.9%,3.7%,0.0%
SMILES,SW480 rerep,Mito fusion act,MCF10A rereplic,A-T KAP1 phos,Integrin act MD
CCc1cc2cc3c(cc2nc1SCC(=O)Nc1nnc(C)s1)OCCO3,16.4µM*,2.5%,3.26µM*,6.2%,12.6%
CC(=O)O/N=C/c1c(N2CCOCC2)n(C)c2ccccc12,1.84µM*,-6.1%,19.7%,10.6%,-58.2%
c1ccc2nc3c(cc2c1)CCCCCC3,-3.6%[9.22 µM],-4.3%,-2.7%,2.9%,18.4%
Cn1c(/C=C/c2ccc(Cl)cc2Cl)c([N+](=O)[O-])c(=O)n(C)c1=O,9.2µM*,-18.0%,2.91µM*,-4.0%,-82.2%
CCC(C)C(NC(=O)C1CCC(C)CC1)C(=O)NCc1ccco1 (stereo not drawn),-9.0%,35.5µM*,8.1%,15.9%,?
COc1cc(/C=C/C(=O)NCc2nc3ccccc3[nH]2)cc(OC)c1OC,-1.7%,6.0%,1.8%,4.0%,?
Cc1ccc(Nc2nc(-c3ccccc3)c(CC(=O)O)s2)cc1,-1.6%,-0.7%,25.5%,-0.2%,-7.2%
CCn1c(-c2cccn(Cc3ccc(Cl)cc3Cl)c2=O)n[nH]c1=S,-3.2%,-0.8%,-3.1%,-2.8%,11.2%
O=C(Nc1cccnc1)c1ccc([N+](=O)[O-])o1,?,-25.7%,7.31µM*,20.6%,-27.5%
CN(C)CCCNc1cc(-c2ccccc2)nc2cc(-c3cccc(F)c3)nn12,?,-18.2%,20.6µM*,0.0%,-63.7%
COC(=O)C(Cc1ccc(O)cc1)NC(=O)C(CC(=O)OC(C)(C)C)NC(=O)OC(C)(C)C (stereo not drawn),4.3%,-1.7%,-2.5%,-1.4%,-18.4%
Cc1cccc(N2CC(C(=O)Nc3ccc(N4CCOCC4)cc3)CC2=O)c1C (stereo not drawn),-6.6%,nt,-4.3%,-5.5%,-27.3%
N#C/C(=C\c1ccc(Sc2ccc(Cl)cc2)o1)c1nc2ccccc2[nH]1,?,-5.6%,14.6µM*,-4.3%,-18.5%
O=S(=O)(Nc1ccc2cn[nH]c2c1)c1ccc(Cl)cc1,1.4%,26.1%,1.6%,-3.2%,-23.4%
O=C(Nc1ccn(CCCNCC(c2ccccc2)c2ccccc2)c(=O)n1)OCc1ccccc1,nt,nt,nt,nt,-64.4%
CN(Cc1ccco1)C(=O)C1CCC(=O)N1Cc1ccc(F)cc1 (stereo not drawn),-4.0%,-0.3%,2.2%,2.9%,7.1%
COc1ccc(OC)c(C(=O)c2coc3ccc(OC(C)=O)cc23)c1,?,24.4%,20.6µM*,3.7%,?
COc1ccc([C@H]2C[C@H](n3cc(COC(=O)c4ccccc4)nn3)[C@@H](O)CN2Cc2cccs2)cc1,nt,nt,nt,nt,17.7%
Cc1ccccc1C1c2[nH]c3ccccc3c2C[C@H]2C(=O)N(c3ccccc3C(=O)NCCCN3CCOCC3)C(=O)N12 (stereo partly drawn),?,3.4%,11.6µM*,4.5%,5.2%
CSc1ccc(/C=N/NC(=O)c2cccs2)cc1,-3.4%,2.5%,0.4%,-1.5%,24.1%
CC(C)(C)c1cnnn1-c1ccc(C=O)cc1,-1.1%,-0.3%,0.1%,4.6%,-8.0%
Cc1sc(NC(=O)CCC(=O)O)c(C#N)c1C,-141.8%,-0.5%,6.4%,-2.4%,?
COc1ccc(C2CC(c3ccccc3)=NN2C(=S)Nc2ccccc2)cc1 (stereo not drawn),-1.7%,-4.4%,-2.3%,-2.0%,0.8%
